Values joined by “and” are separate entries in the source; they are usually repeats but may differ in a detail not shown here. Identical values can stand only once. Records with an inconclusive call do not appear. Values without a mark were called inactive. Active and inactive are the calls of the source. Calls follow the shape of the dose curve; as a rule, active = well fitted cell-killing curve with a large enough effect in the repeat runs; inconclusive = weak or mixed curves; inactive = no such curve, though single readings can be large or run the other way.
% is scaled to controls: 0 for no effect and ±100 for the full control effect; potency is read from the fitted curve at half-maximal effect.

The assay in a line: qHTS assay for identifying genotoxic compounds that show differential cytotoxicity against isogenic chicken DT40 cell lines with known DNA damage response pathways - Rad54/Ku70 mutant cell line (AID 743015). Also: nearly all actives have a fitted effect of over 60% in size. The conditions noted are these: DT40 Rad54/Ku70 mutant viability, CellTiter-Glo, 40 h; series mostly up to 66.8 µM; activity change, negative = cytotoxicity: at the top concentration. From the text:
National Center for Advancing Translational Sciences [NCATS]
NIH Chemical Genomics Center [NCGC]
U.S. Environmental Protection Agency [EPA]
National Institutes of Environmental Health Sciences [NIEHS]
National Toxicology Program [NTP]
U.S. Food and Drug Administration [FDA]
DNA repair pathways play a critical role in cellular homeostasis by repairing DNA damage induced by endogenous processes and xenobiotics. Isogenic chicken DT40 cell lines deficient in different DNA repair pathways can be used to identify genotoxic compounds and aid in characterizing the nature of the DNA damage induced. Two DNA repair-deficient cell lines with disrupted genes, Rad54/Ku70 or Rev3, were used to screen the Tox21 10K compound library. Possible genotoxicity was based on the presence of a significant increase in cytotoxicity in one or more of the DNA repair-deficient cell lines compared to that observed in the parental DNA repair-proficient cell line. CellTiter Glo viability assay (Promega, Madison, WI) was used to measure cell viability in these cells after compound treatment. This assay includes the data from the Rad54/Ku70 mutant cell line.
Tox21 Assay Protocol Summary:
300 DT40 mutant cells in 5 uL/well were dispensed into white, solid-bottom 1536-well plates using a Multidrop Combi (ThermoFisher Scientific, Waltham, MA) dispenser. After the assay plates were incubated at 37 C/5% CO2 for approximately 0.5 hour, 23 nL of compounds dissolved in DMSO, positive controls or DMSO only was transferred into the assay plate by a pintool work station (Kalypsys, San Diego, CA). The assay plates were incubated at 37 C/5% CO2 for 40 hours. After 5 uL per well of CellTiter-Glo reagent was added into each well of the assay plates, the plates were incubated for 30 min at room temperature and the luminescence intensity of the plates was measured using a ViewLux (PerkinElmer, Shelton, CT) plate reader.
(qHTS replaces the single test concentration by a dilution series.)
Take `O=C1CCCc2c1cc1ccc3cccc4ccc2c1c34`: the “activity change, negative = cytotoxicity” value is 0.0562% [at 95.1 µM]. For `CCCCCCCCCCn1cc[n+](CCCCCCCCCC)c1C`, the Potency was 0.122 µM (active). `CC[C@H]1O[C@]2(CC[C@@H]1C)C[C@@H]1C[C@@H](C/C=C(\C)C[C@@H](C)/C=C/C=C3\CO[C@@H]4[C@H](O)C(C)=C[C@@H](C(=O)O1)[C@]34O)O2`: the Potency is 6.06 µM (active). `NC(=NCCCCCCN=C(N)/N=C(\N)Nc1ccc(Cl)cc1)/N=C(\N)Nc1ccc(Cl)cc1`: the Potency is 17.1 µM (active) [middle of 5 runs]. In the case of `CCC(C)Nc1ccc(NC(C)CC)cc1` (stereo not given), the Potency was 6.99 µM (active). On to `NNc1nc(-c2ccccc2)cs1`, for which the “activity change, negative = cytotoxicity” value is -16.9% [at 95.1 µM]. For the compound `C[C@@H](NCCCc1cccc(C(F)(F)F)c1)c1cccc2ccccc12`, the Potency is 5.96 µM (active). Same read-out and setting: with `On1ccccc1=S` the figure was 0.215 µM (active).

Take `C=CC(=O)OCC(CO)(COCC(COC(=O)C=C)(COC(=O)C=C)COC(=O)C=C)COC(=O)C=C`: the Potency is 0.303 µM (active).

With `CC(=O)N1CCN(c2ccc(OC[C@H]3CO[C@](Cn4ccnc4)(c4ccc(Cl)cc4Cl)O3)cc2)CC1`, the Potency was 21.1 µM (active) and 6.11 µM (active).

As for `COc1ccc(CN2CCN(C(c3ccc(F)cc3)c3ccc(F)cc3)CC2)c(OC)c1OC`, the Potency is 6.68 µM (active). Turning to `CCC1=C[C@@H]2CN(C1)Cc1c([nH]c3ccccc13)[C@@](C(=O)OC)(c1cc3c(cc1OC)N(C)[C@H]1[C@@](O)(C(=O)OC)[C@H](OC(C)=O)[C@]4(CC)C=CCN5CC[C@]31[C@@H]54)C2`, the Potency was 0.119 µM (active). For `c1cc(C(c2ccc(OCC3CO3)cc2)c2ccc(OCC3CO3)cc2)ccc1OCC1CO1` (stereo not given), the Potency was 13.7 µM (active).

As to `COc1ccc(C(=O)/C(Br)=C\C(=O)O)cc1`, the Potency is 6.11 µM (active). Still for that read-out and setting: the same measure for `CCCCCCCCCCCCCCCCCC[N+](C)(C)Cc1ccccc1`: 0.871 µM (active). With `O=[N+]([O-])c1cc(Cl)c(Cl)c(Cl)c1Cl`, the “activity change, negative = cytotoxicity” value is 9.59%. `CCCCCCCCCCCC(=O)NCCCN(C)C`: the Potency is 6.86 µM (active).

On to `CC(C)(C)C(=O)OCOC(=O)[C@@H]1N2C(=O)[C@@H](NC(=O)[C@H](N)c3ccccc3)[C@H]2SC1(C)C`, for which the “activity change, negative = cytotoxicity” value was 8.53% [at 30.7 µM].

With `O=c1[nH]cnc2nc[nH]c12`, the “activity change, negative = cytotoxicity” value is 14.6%.

Take `Oc1ccc(C2(c3ccc(O)cc3)CC3CC2C2CCCC32)cc1` (stereo not given): the “activity change, negative = cytotoxicity” value was -1.82%. As to `CCCCCCCCOC(=O)c1ccc(O)cc1`, the Potency was 60.9 µM (active). Turning to `Cc1cccc2c1cc1ccc3cccc4ccc2c1c34`, the “activity change, negative = cytotoxicity” value was -2.66% [at 95.1 µM]. As for `C1CCCC1`, the “activity change, negative = cytotoxicity” value is -0.0885%. Same read-out and setting: with `CCOC(=O)O[C@]1(C(=O)OCCl)CC[C@H]2[C@@H]3CCC4=CC(=O)C=C[C@]4(C)[C@H]3[C@@H](O)C[C@@]21C` the figure was 7.51%. Take `N=C1N=C(N)c2cc3ccccc3cc21`: the Potency was 27.3 µM (active). On the same count and under the same terms, with `N#CSc1ccc(N)c([N+](=O)[O-])c1` the figure was 9.75 µM (active); with `CCCCCCCC/C=C\CCCCCCCCOCCO`, 8.91 µM (active); with `CCN(Cc1cccnc1)C(=O)c1cccc(Cl)c1[C@]1(C)C(=O)N(Cc2ccc(OC)cc2OC)c2ccc(Cl)cc21`, 5.09 µM (active). Take `CNCc1cc(F)ccc1Oc1ccc(Cl)c(Cl)c1`: the Potency was 13.7 µM (active). The same measure, in the same setting: the same measure for `Cc1ccc2oc(CN(Cc3ccccc3)C(=O)Nc3c(F)cc(F)cc3F)c(-c3ccc(Cl)cc3)c2c1`: 14.9 µM (active). Still for that read-out and setting: the same measure for `O=C(NO)C1(NS(=O)(=O)c2ccc(Oc3ccc(F)cc3)cc2)CCOCC1`: 30.6 µM (active); for `CCCCCCCCNC(C)C(O)c1ccc(SC(C)C)cc1` (stereo not given): 1.68 µM (active). Regarding `O=C(Nc1cccc(C(F)(F)F)c1)c1cc(Br)cc(Br)c1O`, the Potency was 6.68 µM (active) and 4.86 µM (active). In the case of `CC(NN)c1ccccc1` (stereo not given), the “activity change, negative = cytotoxicity” value is -0.247%. With `Cc1nc(-c2ccc3c(c2)CCN(CCC2CCC(NC(=O)/C=C/c4ccc(F)cc4)CC2)CC3)no1` (stereo not given), the Potency is 0.546 µM (active). On the same count and under the same terms, with `Cc1cc2c(cc1C(F)(F)F)N(C(=O)Nc1ccc(Oc3cccnc3C)nc1)CC2` the figure was 22 µM (active); with `Oc1c(Cl)cc(Cl)c2cccnc12`, 4.22 µM (active).

In the case of `O=[N+]([O-])c1cc([N+](=O)[O-])c2ccc(S(=O)(=O)O)cc2c1O`, the “activity change, negative = cytotoxicity” value is 0.586%. On to `CN(C)c1ccc(SC#N)cc1`, for which the Potency was 38.6 µM (active). With `Cc1onc(-c2c(Cl)cccc2Cl)c1C(=O)N[C@@H]1C(=O)N2[C@@H]1SC(C)(C)[C@@H]2C(=O)O`, the “activity change, negative = cytotoxicity” value was 5.69%.

Values taken from PubChem BioAssay (Tox21).
